Measured values as given in PubChem BioAssay (NCATS).
Records with an inconclusive call do not appear. Unmarked numbers belong to inactive results. The source made the active and inactive calls. Calls follow the shape of the dose curve; as a rule, active = well fitted cell-killing curve with a large enough effect; inconclusive = small, poorly fitted or top-dose-only effect, or effect the other way; inactive = no such curve, though single readings can be large or run the other way.

Key:
[1] = Viability qHTS for spleen associated tyrosine kinase inhibitor (SYKi) naive MV4-11 cells (AID 1963823); also: nearly all actives have a fitted effect of over 40% in size
Outline: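 qHTS, SYK inhibitor-naive MV4-11; 500 cells/well; 72 hr compound exposure, 37 C; CellTiter-Glo added, 10 min RT; luminescence read.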

[2] = Viability qHTS for spleen associated tyrosine kinase inhibitor (SYKi) drug resistant MV4-11 cells (AID 1963824); also: nearly all actives have a fitted effect of over 35% in size
Outline: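 SYK inhibitor-resistant MV4-11 AML cells, 500 per well, added to predispensed compounds and incubated 72 hr at 37 C, 5% CO2. Viability measured by CellTiter-Glo luminescence after 10 min at room temperature.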
Potency is read from the fitted curve at half-maximal effect.

SMILES | Potency [1] | Potency [2] | viability (% of control) [1] | viability, % of control [2]
C=C(C)[C@@H]1CC[C@]2(C)CC[C@]3(C)[C@H](CC[C@@H]4[C@@]5(C)CC[C@@H](O)C(C)(C)[C@@H]5CC[C@]43C)[C@@H]12 | inactive | inactive | – | –
CC(C)=CCC[C@](C)(O[C@@H]1O[C@H](CO)[C@@H](O)[C@H](O)[C@H]1O)[C@H]1CC[C@]2(C)[C@@H]1[C@H](O)CC1[C@@]3(C)CC[C@H](O)C(C)(C)C3[C@@H](O[C@@H]3O[C@H](CO)[C@@H](O)[C@H](O)[C@H]3O[C@@H]3OC[C@@H](O)[C@H](O)[C@H]3O)C[C@]12C (some centres undefined) | – | – | 84.7% [at 9.25 µM] | 84.8% [at 9.25 µM]
CC1NC(=O)CNC(=O)C(C(C)C)NC(=O)C2CCCN2C(=O)C(C(C)C)NC(=O)C(Cc2c[nH]c3ccccc23)NC1=O (centres undefined) | inactive | inactive | – | –
C1CCN2CC3C[C@@H](CN4CCCC[C@@H]34)[C@H]2C1 | inactive | inactive | – | –
C=C1C(=O)O[C@@H]2/C=C(\CO)CC/C=C(/C=O)C[C@H](O)[C@@H]12 | 4.11 µM (active) | 3.26 µM (active) | – | –
NC(=O)CCCSc1nc(N)nc(-c2c(Cl)cc3c4c(cccc24)COC3)n1 | 0.0651 µM (active) | 0.092 µM (active) | – | –
C=C1CC[C@@H](O)[C@]2(C)CC[C@H]3C(=C)C(=O)O[C@@H]3[C@@H]12 | 18.4 µM (active) | 11.6 µM (active) | – | –
COC(=O)C[C@@H]1C(C(=O)O)=CO[C@@H](O[C@@H]2O[C@H](CO)[C@@H](O)[C@H](O)[C@H]2O)/C1=C\COC(=O)/C=C\c1ccccc1 | inactive | inactive | – | –
CC1(C)CCC2(C(=O)OC3OC(COC4OC(CO)C(O)C(O)C4O)C(O)C(O)C3O)CCC3(C)C(=CCC4C5(C)CCC(OC6OCC(O)C(O)C6O)C(C)(C)C5CCC43C)C2C1O (centres undefined) | – | – | 56.1% [at 9.25 µM] | 90.4% [at 9.25 µM]
CCC(C)(OC(C)=O)C(=O)O[C@H]1[C@H](OC(C)=O)[C@]2(CO)[C@H](O)[C@H](O)[C@]3(C)C(=CCC4[C@@]5(C)CC[C@H](O[C@@H]6O[C@H](C(=O)O)[C@@H](O)[C@H](O[C@@H]7OC[C@H](O)[C@H](O[C@@H]8OC[C@H](O)[C@H](O)[C@H]8O)[C@H]7O)[C@H]6O[C@@H]6O[C@H](CO)[C@@H](O)[C@H](O)[C@H]6O)C(C)(C)C5CC[C@]43C)[C@@H]2CC1(C)C (some centres undefined) | 2.75 µM (active) | 2.45 µM (active) | – | –
O=C(Nc1cccnn1)N1CCN(c2nccc(-c3ccc(F)c(F)c3)n2)CC1 | inactive | inactive | – | –
CCCc1[nH]nc2c1C(c1cc(Cl)cc(Cl)c1O)C(C#N)=C(N)O2 (centres undefined) | 16.4 µM (active) | 16.4 µM (active) | – | –
CC(C)=CCC[C@](C)(O[C@@H]1O[C@H](CO[C@@H]2O[C@@H](CO)[C@H](O)[C@H]2O[C@@H]2OC[C@@H](O)[C@H](O)[C@H]2O)[C@@H](O)[C@H](O)[C@H]1O)[C@H]1CC[C@]2(C)[C@@H]1[C@H](O)CC1[C@@]3(C)CC[C@H](O[C@@H]4O[C@H](CO)[C@@H](O)[C@H](O)[C@H]4O[C@@H]4O[C@H](CO)[C@@H](O)[C@H](O)[C@H]4O)C(C)(C)C3CC[C@]12C (some centres undefined) | – | – | 94.1% [at 9.25 µM] | 92.9% [at 9.25 µM]
CC1(C)CCC2(C(=O)OC3OCC(O)C(O)C3O)CCC3(C)C(=CCC4C5(C)CC(O)C(OC6OC(COC7OCC(O)C(O)C7O)C(O)C(O)C6O)C(C)(C)C5CCC43C)C2C1 (centres undefined) | – | – | 68.8% [at 9.25 µM] | 78.5% [at 9.25 µM]
CCC1=CC2CN(C1)Cc1c([nH]c3ccccc13)[C@@](C(=O)OC)(c1cc3c(cc1OC)N(C)[C@H]1[C@@](O)(C(=O)OC)[C@H](OC(C)=O)[C@]4(CC)C=CCN5CC[C@]31[C@@H]54)C2 (some centres undefined) | 0.0252 µM (active) | 0.0126 µM (active) | – | –
COc1cc(C)c(C(=O)O[C@@H]2[C@H](O)[C@@H](CO)O[C@H]2n2ccc(=O)[nH]c2=O)c(OC)c1 | inactive | inactive | – | –
CC1(C)CC[C@]2(C(=O)O[C@@H]3O[C@H](CO)[C@@H](O)[C@H](O)[C@H]3O)CC[C@]3(C)C(=CCC4[C@@]5(C)C[C@@H](O)[C@H](O)C(C)(C)C5[C@H](O)C[C@]43C)[C@@H]2[C@@H]1O (some centres undefined) | inactive | inactive | – | –
C/C1=C/CCC2=CC(OC2=O)C(C)(C)/C=C/C1=O (centres undefined) | 0.517 µM (active) | 0.517 µM (active) | – | –
CC1(C)CC[C@]2(C(=O)O[C@@H]3O[C@H](CO)[C@@H](O)[C@H](O)[C@H]3O)CC[C@]3(C)C(=CCC4[C@@]5(C)CC[C@H](O[C@@H]6O[C@H](C(=O)O)[C@@H](O)[C@H](O)[C@H]6OC6OC(CO)C(O)C(O)C6O)C(C)(C)C5CC[C@]43C)[C@@H]2C1 (some centres undefined) | – | – | 89.4% [at 9.25 µM] | 91% [at 9.25 µM]
NC1(C(=O)NC(CCO)c2ccc(Cl)cc2)CCN(c2ncnc3[nH]ccc23)CC1 (centres undefined) | 2.31 µM (active) | 4.11 µM (active) | – | –
C/C=C(/C)C(=O)O[C@H]1C=C(CO)C(=O)[C@H](OC(=O)/C(C)=C/CO)[C@H]1C(C)C | 2.02 µM (active) | 1.61 µM (active) | – | –
CC/C=C\C(O)C(O)C1=C(C)C(=O)C2(O1)C(=O)NC(OC)(C(=O)c1ccccc1)C2O (centres undefined) | inactive | inactive | – | –
CC(C)=CCC[C@](C)(O[C@@H]1O[C@H](CO)[C@@H](O)[C@H](O)[C@H]1O)[C@H]1CC[C@]2(C)[C@@H]1[C@H](O)CC1[C@@]3(C)CC[C@H](O)C(C)(C)C3[C@@H](O[C@@H]3O[C@H](CO)[C@@H](O)[C@H](O)[C@H]3O[C@@H]3O[C@@H](C)[C@H](O)[C@@H](O)[C@H]3O)C[C@]12C (some centres undefined) | – | – | 90.7% [at 9.25 µM] | 105% [at 9.25 µM]
O=C(/C=C/c1ccc(O)c(O)c1)O[C@H]1[C@@H]2C=CO[C@@H](O[C@@H]3O[C@H](CO)[C@@H](O)[C@H](O)[C@H]3O)[C@@H]2[C@@]2(CO)O[C@@H]12 | inactive | inactive | – | –

SMILES | Potency [1] | Potency [2] | viability (% of control) [1] | viability, % of control [2]
CCC(C)/C=C(C)/C=C/C1=CC2=C(Cl)C(=O)C(C)(OC(C)=O)C(=O)C2(O)C(OC)O1 (centres undefined) | 11.2 µM (active) | 7.96 µM (active) | – | –
CC1(CO)CCCC2(C)C1C(OC(=O)c1ccccc1)C=C1C(=O)OCC12O (centres undefined) | 1.8 µM (active) | 1.61 µM (active) | – | –
Cc1c(C(=O)O)c(O)cc2c1C(=O)c1c(O)c([C@@H]3O[C@H](CO)[C@@H](O)[C@H](O)[C@H]3O)c(O)c(O)c1C2=O | inactive | inactive | – | –
CCCn1c(=O)c2[nH]c(-c3ccc(OCC(=O)O)cc3)nc2n(CCC)c1=O | inactive | inactive | – | –
CC1(C)CC[C@]2(C(=O)OC3OC(CO)C(O)C(O)C3O)CC[C@]3(C)C(=CCC4[C@@]5(C)CC[C@H](OC6OC(C(=O)O)C(O)C(OC7OC(CO)C(O)C(O)C7O)C6O)C(C)(C)C5CC[C@]43C)C2C1 (some centres undefined) | – | – | 77.3% [at 9.25 µM] | 96.9% [at 9.25 µM]
C=C1C(=O)O[C@@H]2[C@H]1CCC(C)=C(CCC(=O)O)[C@@]2(C)O | 9.2 µM (active) | 4.11 µM (active) | – | –
COC1CC(=O)C23C(=O)NC(Cc4c[nH]c5ccccc45)C2C(C)C2(C)OC2C3/C=C/CC(C)CC1O (centres undefined) | 3.99 µM (active) | 4.47 µM (active) | – | –
C[C@@H]1[C@H](O)[C@@H]2OC(=O)C3=C2[C@H](CCC3)[C@@]12C[C@@H](c1ccoc1)OC2=O | inactive | inactive | – | –
C=C[C@@]1(C)CC(=O)C2[C@](C)(O1)[C@@H](OC(C)=O)[C@@H](O)[C@H]1C(C)(C)CCC[C@]21C (some centres undefined) | – | – | 97.8% [at 9.25 µM] | 89.7% [at 9.25 µM]
CC(=O)c1c(C)cc(O[C@@H]2O[C@H](CO)[C@@H](O)[C@H](O)[C@H]2O)cc1O | inactive | inactive | – | –
CNCCC=C1c2ccccc2CCc2ccccc21 | 11.6 µM (active) | 14.6 µM (active) | – | –
O=C(c1ccc(F)c(F)c1Nc1ccc(I)cc1F)N1CC(O)(C2CCCCN2)C1 (centres undefined) | 0.184 µM (active) | 0.326 µM (active) | – | –
CC1(C)CC[C@]2(C(=O)O)CC[C@]3(C)C(=CCC4[C@@]5(C)C[C@@H](O)[C@H](O)[C@@](C)(CO)C5CC[C@]43C)C2C1 (some centres undefined) | inactive | 7.96 µM (active) | – | –
COc1cc(NC(=O)Nc2cccc(CNC(=O)O[C@H]3CCOC3)c2)ccc1-c1cnco1 | 1.3 µM (active) | 0.82 µM (active) | – | –
CNC(=O)COC(=O)NCCC1CCN(c2cccc(C)n2)CC1 | inactive | inactive | – | –
N#C/C(=C1/SC[C@@H](c2ccc(Cl)cc2Cl)S1)n1ccnc1 | 11.9 µM (active) | 13.3 µM (active) | – | –
COc1cc(CCCO)ccc1O[C@@H]1O[C@H](CO)[C@@H](O)[C@H](O)[C@H]1O | inactive | inactive | – | –
O=C(Nc1cccc(Nc2cc(Nc3cccc(C(F)(F)F)c3)ncn2)c1)C1CC1 | 0.164 µM (active) | 0.259 µM (active) | – | –
COc1cc(C(C)C)c(Oc2cnc(N)nc2N)cc1I | 10.3 µM (active) | 10.3 µM (active) | – | –
C=C1C(=O)OC2CC(C)C(CCC(C)=O)=CCC12 (centres undefined) | 8.2 µM (active) | 5.17 µM (active) | – | –
OC[C@H]1O[C@@H](OCCc2ccccc2)[C@H](O)[C@@H](O)[C@@H]1O | inactive | inactive | – | –
CC(=O)O[C@H]1[C@H](C)[C@@H](O)[C@H]2[C@@H]1C=C(C(=O)O)[C@H]1C[C@@H]3[C@H]([C@H]21)[C@H]1C(=O)O[C@@H]2CC[C@@]3(C)O[C@]1(O)[C@@H]2C | inactive | inactive | – | –
COc1cc2ncnc(Sc3nnc(C)s3)c2cc1OC | 0.82 µM (active) | 1.16 µM (active) | – | –
